Results: PubChem BioAssay (NCI)
Compounds without any hit were thinned out: in the full panel of roughly 83,000, 20% have a hit.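 Each cell line was grown in a 96-well plate and treated with one concentration of compound for 48 hours. Values below 10 were considered active.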 Values without a mark were called inactive. Activity calls are given as the source filed them.

Tests used:
Assay in all cases: NCI-60 one-dose screen, 48 h (100 = growth as untreated, 0 = no growth, -100 = all killed)
SK-MEL-2 melanoma = settings: 10 µM unless noted
EKVX NSCLC = settings: 10 µM unless noted
SN12C renal = settings: 10 µM unless noted
UO-31 renal = settings: 10 µM unless noted
ACHN renal = settings: 10 µM unless noted
A498 renal = settings: 10 µM unless noted
CCRF-CEM leukemia = settings: 10 µM unless noted
MOLT-4 leukemia = settings: 10 µM unless noted
TK-10 renal = settings: 10 µM unless noted
CAKI-1 renal = settings: 10 µM

Row | SMILES | growth (SK-MEL-2 melanoma) | growth (EKVX NSCLC) | growth (SN12C renal) | growth (UO-31 renal) | growth (ACHN renal) | growth (A498 renal) | growth (CCRF-CEM leukemia) | growth (MOLT-4 leukemia) | growth (TK-10 renal) | growth (CAKI-1 renal)
1 | COc1cccc(-c2nc3sccn3c2-c2ccnc(NCCNC(=O)Nc3cccc(C(F)(F)F)c3)n2)c1 | 61.9% | 61.5% | 68.8% | 39.7% | 46.2% | 61.6% | 27% | 36.7% |  | 
2 | O=C1OC(c2ccc(-c3ccccc3)cc2)=C/C1=C/C=C/c1ccccc1 | 114% | 102% |  | 80% | 102% | 84.4% | 24.2% |  | 107% | 
3 | Cc1ccc(=O)n(-c2ccc(Br)cc2F)c1 | 116% | 99.5% | 107% | 90.7% | 94.6% | 84% | 99.9% | 108% |  | 
4 | COc1ccc(-c2[nH]c3ccccc3c2/C=C(\C#N)S(=O)(=O)c2ccccc2)cc1 | 76.5% | 14.1% | 42.2% |  | 51% | 2.31% (active) | 8.07% (active) | 6.08% (active) | 91.7% | -14.3% (active)
5 | CCCCCCCCCCCCCCCC(=O)NS(=O)(=O)OC[C@H]1O[C@@H](n2cnc3c(N)ncnc32)[C@H](O)[C@@H]1O | -24.7% (active) | -8.18% (active) | -12.9% (active) | -69.8% (active) | -18.6% (active) | -95.6% (active) | 5.11% (active) | -4.18% (active) |  | 
6 | CC(=O)N1N=C2N(Cc3ccccc3)C(=O)c3c(sc4c3CCCC4)N2C1c1cn(-c2ccccc2)nc1-c1ccc(Cl)cc1 (stereo not drawn) | 98% | 87.9% | 103% |  | 96.6% | 103% | 92.4% | 86.3% | 102% | 
7 | CS(=O)(=O)Nc1cccc(-c2ccc3ncnc(Nc4cncc(Cl)c4)c3c2)c1 | 2.44% (active) | 10.8% | 52.5% | 30.3% | 25.6% | -34.1% (active) | 17.1% | 0.601% (active) |  | 
8 | COc1ccc2c(c1)C(=O)/C(=C/c1cccc(OCC(=O)c3ccccc3)c1)O2 | 75.1% | 82.1% | 32.9% |  | 45.1% | 117% | -39.3% (active) | -52.4% (active) | 30.7% | 
9 | O=S(=O)(CCN1CCOCC1)Nc1cc(-c2ccc3ncnc(Nc4ccc(F)c(Cl)c4)c3c2)cnc1Cl | 2.26% (active) | 7.72% (active) | 18% | -8.69% (active) | 9.87% (active) | -40% (active) | 14.5% | -8.59% (active) |  | 
10 | O=c1c2ccccc2sc2c(N3CCCC3)nc3ccccc3c12 | 127% | 103% | 91.3% | 97% | 98.6% | 73% | 92.1% | 102% |  | 
11 | O=C(NOC1OC(CO)C(O)C(O)C1O)Nc1ccccc1 (stereo not drawn) | 98.3% | 102% | 91.6% |  | 101% |  | 91% | 79.7% | 109% | 92.1%
12 | CCCN1C(=O)CSC1=Nc1ccc2cc3ccc(N=C4SCC(=O)N4CCC)cc3nc2c1 | 38.1% | 33.8% | 75% |  | 36.4% | 63.4% | 31% | -18.8% (active) | 56.8% | 
13 | COc1cc2ncn3c(=O)c4c5c(sc4nc3c2cc1OC)CCCCC5 | 113% | 87.9% | 105% | 92.5% | 94% |  | 103% | 106% |  | 
14 | CCCCN(CCCC)c1ccc(C(=N)c2ccc(N(C)C)cc2)cc1 | -69.6% (active) | -11.9% (active) | -30% (active) |  | -2.72% (active) |  | 1.04% (active) | 1.79% (active) | -5.56% (active) | -28.9% (active)
15 | Cc1cn(-c2cc(C(=O)Nc3cccc(-n4ccc5c(NC(=O)c6ccccc6)nccc54)c3)cc(C(F)(F)F)c2)cn1 | 11.2% | 45.6% | 21.7% | 15.5% | 27.6% | 16.1% | -21.7% (active) | 12.4% |  | 
16 | O=C(/C=C/c1ccco1)c1cccc(Nc2nc(Nc3ccccc3)nc(Nc3ccccc3)n2)c1 | 83.9% | 77.8% | 98.6% |  | 95.5% | -34.7% (active) | 56.4% | 61.7% | 141% | 92.8%

Row | SMILES | growth (SK-MEL-2 melanoma) | growth (EKVX NSCLC) | growth (SN12C renal) | growth (UO-31 renal) | growth (ACHN renal) | growth (A498 renal) | growth (CCRF-CEM leukemia) | growth (MOLT-4 leukemia) | growth (TK-10 renal) | growth (CAKI-1 renal)
17 | Nc1ncc(-c2ccc3ncnc(Nc4cncc(Cl)c4)c3c2)cn1 | 66.4% | 33% | 69.8% | 41.9% | 41.6% |  | 84.5% | 77.8% |  | 
18 | COC(=O)c1ccc2c(c1)Oc1ccc(Cl)cc1-c1cc(C)nn1-2 | 100% | 66.9% | 51.8% | 82.2% | 22.6% | 62.7% | 78.8% | 99.9% |  | 
19 | CCCC(=O)Oc1ccc(/C(=C(\C)c2ccc(Cl)cc2)c2ccc(OCCN(CC)CC)cc2)cc1 | -74.4% (active) | 12% | 35.3% | -65% (active) | -23.2% (active) |  | -18.6% (active) | -13.1% (active) |  | 
20 | c1ccc2c(c1)Oc1cccnc1-n1nccc1-2 | 121% | 104% | 101% | 101% | 99.7% | 87.2% | 104% | 109% |  | 
21 | COc1ccc2c(c1)C(=O)/C(=C/c1ccc(OCC(=O)c3ccc(Cl)cc3)cc1)O2 | 87% | 82% | 92.2% |  | 98.8% | 148% | 29% | 20% | 132% | -53.4% (active)
22 | Cn1c(I)c(C#C[Si](C)(C)C)c(=O)[nH]c1=O | 60.7% | 86.5% | 32.8% |  | -28.4% (active) | 130% | -61.6% (active) | -59.7% (active) | 82.3% | -79% (active)
23 | CC(C)C1(C(C)C)NC(=O)NC1=O | 108% | 92.7% | 99% | 78.4% | 106% | 93.8% | 93.7% | 97.6% |  | 
24 | CCC(CC(C)C)Nc1ccc(NC(CC)CC(C)C)cc1 (stereo not drawn) | 86.4% | 81.4% | 96.3% | 93% | 95.3% | 94.1% | 10.4% | 34.5% |  | 
25 | CC(=O)c1ccc2c(c1)C1C=CCC1[C@H](c1cc3c(cc1Br)OCO3)N2 (stereo partly drawn) | 16.1% | 34.9% | 43.5% |  | 38.6% | 13.5% | 4.69% (active) | 7.5% (active) | 60.6% | 20.3%
26 | Nc1ncnc2c1ncn2C1OC(COC(c2ccccc2)(c2ccccc2)c2ccccc2)C(O)C1O (stereo not drawn) | 87.7% | 91.6% | 93.7% | 80.5% | 47.9% | 103% | 46.1% | 78.8% |  | 
27 | CCCCCCCC(=O)SCC/C=C/[C@@H]1CC(=O)NCc2nc(cs2)C2=N[C@@](C)(CS2)C(=O)N[C@@H](C(C)C)C(=O)N1 | -34.7% (active) | 32.8% | 35.5% | 18.9% | 7.25% (active) | -50.3% (active) | 21.3% | 9.36% (active) |  | 
28 | COc1cc(Nc2ncccc2C(=O)Nc2nc3ccc(F)cc3s2)cc(OC)c1OC | 75.3% | 22% | 63.2% |  | 79.9% | 62.2% | 29.7% | 74.5% | 114% | 
29 | COc1ccc(C(=O)NC(=O)Nc2ccc3c(c2)NC(=O)/C3=C\c2[nH]c(C)c(C(=O)O)c2C)c(F)c1 | 55.3% | 94.4% | 57.9% | 88.4% | 55.2% | 64.8% | 84.3% | 86.2% |  | 
30 | O=C(NCCNc1nccc(-c2c(-c3cccc(O)c3)nc3sccn23)n1)c1cccc(C(F)(F)F)c1 | 62.1% | 91.6% | 83.2% | 73.4% | 66.1% | 84.5% | 37.5% | 61.5% |  | 
31 | c1ccc([Se]CCCN2CCN(CCC[Se]c3ccccc3)CC2)cc1 | 121% | 1.25% (active) | 104% |  | 100% |  | 105% | 127% | 129% | 
